Screens from PubChem BioAssay.
Hits are enriched below; roughly 27% of the tested compounds scored in any of these assays.
Cav3 T inh = human Cav3.2 channel inhibition, primary screen. AID 449739. Cav3.2-expressing cells, Fluo-4 calcium fluorescence FDSS; active compounds read low. actives 4% (n = 100,000). B-score at 10 µM. O95180;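 active = single-dose well whose peak fluorescence ratio is a statistical outlier from its plate by either plate-standardised score or position-corrected B-score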
CYP2C19 inh = blocks human cytochrome P450 2C19 | P33261 | CYP2C19 Supersomes, luciferin-H EGE luminescence, 30 min | inhibition, % at 5 µM | actives 21% (n = 96,000) | AID 778;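 active = CYP2C19 inhibition above a set limit at 5 µM in the primary screen, cut at about 50% in these data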;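 also: plate controls were negative control wells for no effect and 2.5 mM tranylcypromine positive control for full effect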
Target sequence (P33261 whole entry, looked up): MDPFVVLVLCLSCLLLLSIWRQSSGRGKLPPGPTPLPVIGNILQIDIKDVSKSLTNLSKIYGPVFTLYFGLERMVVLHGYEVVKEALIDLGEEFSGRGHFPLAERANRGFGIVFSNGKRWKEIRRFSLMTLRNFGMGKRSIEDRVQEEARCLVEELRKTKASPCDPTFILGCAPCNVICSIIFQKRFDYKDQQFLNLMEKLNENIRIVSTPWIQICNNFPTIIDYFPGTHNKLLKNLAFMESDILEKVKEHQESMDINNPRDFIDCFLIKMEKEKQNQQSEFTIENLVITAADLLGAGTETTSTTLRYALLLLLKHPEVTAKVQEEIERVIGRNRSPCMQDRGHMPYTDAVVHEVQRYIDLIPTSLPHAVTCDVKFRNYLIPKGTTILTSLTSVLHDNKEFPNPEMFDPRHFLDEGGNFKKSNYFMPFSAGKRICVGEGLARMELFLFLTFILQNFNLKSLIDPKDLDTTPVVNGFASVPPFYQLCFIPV
CYP2C9 act = CYP2C9 (human) activation | P11712 | recombinant CYP2C9, luciferin-H conversion, luminescence; active compounds read high; factor 1 = untreated enzyme, 0 = blocked | activation factor at 5 µM | actives 1.4% (n = 96,000) | AID 1024;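 active = activation factor of 2 or more for CYP2C9 at a 5 µM dose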;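 also: 0 = sulfaphenazole-blocked wells and 1 = vehicle-only wells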
CYP2C9 inhib = blocks human cytochrome P450 2C9 | P11712 | CYP2C9 Supersomes, luciferin-H conversion, luminescence | inhibition, % at 5 µM | actives 20% (n = 96,000) | AID 777;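 active = blocking of liver enzyme CYP2C9 beyond about 50% at 5 µM, limit read from the data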
CYP2C19 act = activators of human cytochrome P450 2C19 | 96,000 tested, under 10 active | activation factor at 5 µM | P33261 | recombinant CYP2C19, luciferin-H EGE luminescence; active compounds read high; 0 = fully inhibited enzyme, 1 = untreated enzyme | AID 1025;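 active = activation factor of at least 2 at 5 µM in the primary screen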;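 also: 0 = wells with 2.5 mM tranylcypromine and 1 = vehicle-only wells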
Active calls of the source: *; . = no result shown.

SMILES	Cav3 T inh	CYP2C19 inh	CYP2C9 act	CYP2C9 inhib	CYP2C19 act
CCN(CC)S(=O)(=O)c1cccc(C(=O)NC2CCCCC2)c1	1.2	38	0.4	58*	0.6
CCCNC(=O)c1cccc(COCC(F)(F)C(F)F)c1	-0.29	48	0.7	31	0.5
c1ccc2c(c1)[nH]c1c(NCC3CCCO3)ncnc12 (centres undefined)	1.6	44	0.5	54*	0.6
O=C(NCc1ccccc1)c1cccc(S(=O)(=O)N2CCOCC2)c1	.	36	1	0	0.6
Cc1ccccc1CS(=O)(=O)c1cnc2ccccc2n1	0.38	93*	2.3*	-129	0.1
CCOC(=O)c1ccccc1NC(=O)CN(c1ccccc1)S(=O)(=O)N(C)C	-3.3	86*	0.1	94*	0.1
Clc1ccc(OCCSc2ncccn2)c2ccccc12	-2.5	11	1.1	-5	0.9
Cc1cc(Oc2ccc(C#N)cc2)nc(NCc2ccccc2)n1	0.17	11	0.9	9	0.9
Nn1c(-c2ccco2)n[nH]c1=S	0.36	2	0.9	9	1
OC(c1ccc2c(c1)OCO2)c1nccc2ccccc12 (centres undefined)	0.47	95*	1.7	-74	0
Cc1ccc(CN2C3=NCCCN3c3ccccc32)cc1	0.018	0	0.9	12	1
CN(C)c1ccc(C(=S)NCc2ccco2)cc1	0.36	88*	0.6	37	0.1
CNC(=O)c1ccc(-c2sc3nc(N4CCOCC4)c4c(c3c2N)CCCC4)o1	0.18	92*	0.1	94*	0.1
CCOC(=O)C1CCN(C(=O)CN(c2ccc(OC)c(OC)c2)S(=O)(=O)c2ccccc2)CC1	0.96	22	0.6	42	0.8
Cc1ccc(SCC(=O)NCc2cccnc2)cc1	-0.038	18	0.7	27	0.8
CC(C)(C)c1ccc(OCC(=O)NC2CCS(=O)(=O)C2)cc1 (centres undefined)	0.37	12	0.8	17	0.9
CCCn1cc(SCC(=O)NCC2CCCO2)c2ccccc21 (centres undefined)	0.029	39	1.5	-52	0.6
CCc1ccccc1N1CCN(S(=O)(=O)c2cc(OC)ccc2OC)CC1	-2.6	100*	0	99*	0
CC(=O)c1cccc(NC(=O)CSc2nnc(-c3cccnc3)o2)c1	0.67	.	.	.	.
CCOc1ncccc1C(=O)OCC(=O)N1CC(=O)Nc2ccccc21	0.2	-11	1.3	-32	1.1
O=C(Nc1cccc(NC(=O)c2ccc(-c3ccc(Br)cc3)o2)c1)c1ccco1	-3.4	.	.	.	.
CCC(C)C(NC(=O)C1CCC(C)CC1)C(=O)Nc1cc(OC)ccc1OC (centres undefined)	-0.75	12	0.3	69*	0.9
CCCCCCn1c(N2CCN(c3cccc(Cl)c3)CC2)nc2c1c(=O)[nH]c(=O)n2C	-1.9	-9	1	2	1.1
O=C(CNC(=O)C1CCCCC1)Nc1cc(Cl)cc(Cl)c1	-0.57	61*	0.8	25	0.4
CCOc1ccc(S(=O)(=O)N2CCN(C)CC2)c(C)c1C	0.15	28	1.3	-28	0.7
SMILES	Cav3 T inh	CYP2C19 inh	CYP2C9 act	CYP2C9 inhib	CYP2C19 act
O=C(NC1CCN(C(=O)N2c3ccccc3Sc3ccccc32)CC1)c1ccccc1Cl	-1.6	33	0.5	49	0.7
COc1ccc(-c2nnn(CC(=O)NCc3ccccc3)n2)cc1OC	-1.1	.	.	.	.
CC(C)CC(=O)c1c[nH]c(C(=O)NCCCN2CCOCC2)c1	-0.067	-17	1.1	-9	1.2
O=S(Cc1cc(Oc2ccccc2)nc(-c2ccccc2)n1)c1ccccc1 (centres undefined)	-6.6*	84*	0.2	78*	0.2
CN(C)c1nccc(Nc2ccccc2)c1C#N	-0.65	51*	0.5	49	0.5
O=S(=O)(NCC(c1cccnc1)N1CCN(c2ccccc2)CC1)c1cccs1 (centres undefined)	-0.0064	92*	0.3	71*	0.1
CCC(=O)c1ccccc1OCCCN1C(=O)NC(C)(C)C1=O	-0.84	62*	0.5	48	0.4
CCCS(=O)(=O)C(=C(Nc1ccccc1)Nc1ccccc1)S(=O)(=O)CCC	-0.9	-22	1.3	-29	1.2
Cc1cccnc1NC1OC(=O)c2ccccc21 (centres undefined)	0.0092	-15	1	-3	1.1
C/C=C/Cn1c(SCCCc2ccccc2)nc2c1c(=O)[nH]c(=O)n2C	-2	58*	0.2	77*	0.4
